# Measured values reported in PMC4336329 (PLoS ONE, 2015).
# In all, about 310,000 compounds went through this assay and about 14,000 (4.5%) showed an effect of 50% or more. The effect is printed as a negative number. Many of the other results were omitted from the sample, so strong results are more common in it than they were.
# Molecular target: human ether-à-go-go-related gene (hERG) potassium channel (human, UniProt Q12809)
# Assay: primary screen, population patch clamp on CHO cells stably expressing hERG; higher = less effect of the substance
# 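Note: peak tail current of the secondary pulse compared with the same well before compound.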
# Sequence of human ether-à-go-go-related gene (hERG) potassium channel (Q12809 whole entry, looked up): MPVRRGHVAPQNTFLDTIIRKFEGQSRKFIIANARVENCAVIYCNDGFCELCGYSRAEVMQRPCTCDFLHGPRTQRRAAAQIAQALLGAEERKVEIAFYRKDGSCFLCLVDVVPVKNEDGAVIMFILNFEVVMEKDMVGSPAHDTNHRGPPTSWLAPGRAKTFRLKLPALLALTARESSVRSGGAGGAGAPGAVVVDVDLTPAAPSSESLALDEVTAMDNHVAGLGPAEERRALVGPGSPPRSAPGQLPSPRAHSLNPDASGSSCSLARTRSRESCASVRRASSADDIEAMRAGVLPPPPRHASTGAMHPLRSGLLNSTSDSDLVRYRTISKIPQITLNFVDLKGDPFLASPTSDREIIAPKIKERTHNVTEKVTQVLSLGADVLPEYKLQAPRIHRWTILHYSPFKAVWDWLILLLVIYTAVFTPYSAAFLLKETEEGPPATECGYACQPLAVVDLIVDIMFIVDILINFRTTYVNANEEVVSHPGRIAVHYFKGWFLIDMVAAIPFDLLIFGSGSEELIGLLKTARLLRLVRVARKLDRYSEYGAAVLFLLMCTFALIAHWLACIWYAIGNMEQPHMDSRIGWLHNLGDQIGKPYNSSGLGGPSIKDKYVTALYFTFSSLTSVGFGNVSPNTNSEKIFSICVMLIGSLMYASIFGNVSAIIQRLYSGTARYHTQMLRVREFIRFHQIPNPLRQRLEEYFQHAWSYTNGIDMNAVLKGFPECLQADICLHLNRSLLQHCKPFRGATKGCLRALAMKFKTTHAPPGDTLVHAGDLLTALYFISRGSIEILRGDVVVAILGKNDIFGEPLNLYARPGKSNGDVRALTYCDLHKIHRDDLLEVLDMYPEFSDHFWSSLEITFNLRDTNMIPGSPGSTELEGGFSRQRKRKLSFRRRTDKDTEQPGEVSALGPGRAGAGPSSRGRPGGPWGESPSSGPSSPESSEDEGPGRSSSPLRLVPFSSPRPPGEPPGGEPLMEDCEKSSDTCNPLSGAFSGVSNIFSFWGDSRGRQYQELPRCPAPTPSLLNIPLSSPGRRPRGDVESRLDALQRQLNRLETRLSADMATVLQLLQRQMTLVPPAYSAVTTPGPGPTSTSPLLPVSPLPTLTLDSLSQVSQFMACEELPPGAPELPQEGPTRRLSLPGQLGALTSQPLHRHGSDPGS
row,SMILES,"hERG current change (%, negative = inhibition) at 10uM"
1,Cc1ccc(C(=O)N2CCN(c3cnn(C)c(=O)c3Cl)CC2)cc1,-31.1%
2,O=C(CN1CCC(C(=O)c2ccc(F)cc2)CC1)Nc1ccccc1Cl,-20.5%
3,O=C(C1CCCN(S(=O)(=O)c2cnc[nH]2)C1)N1CCN(c2ccc(Cl)cc2)CC1 (stereo not drawn),-35%
4,Cc1ccc(S(=O)(=O)/C(C#N)=C/c2c(N3CCOCC3)nc3c(C)cccn3c2=O)cc1,-56%
5,CN(C)C=O.O=C(COC(=O)c1ccc(S(=O)(=O)N2CCCC2)cc1)Nc1cccnc1Cl,7.25%
6,CC(C)C1N=C2c3ccccc3N=C(SCc3cc(=O)n4cc(Cl)ccc4n3)N2C1=O (stereo not drawn),-67%
7,COc1ccc(OCC(O)CNc2ccc(Br)cc2)cc1 (stereo not drawn),9.56%
8,Cc1nc2ccccc2c2oc(C(=O)NCCN3CCN(C)CC3)cc12,12.4%
9,CCCCCOc1ccc(/C(C)=N/NC2=NCCN2)cc1,-39.8%
10,CC(C)CN(CCCNC(=O)CN1C(=O)COc2ccc(S(=O)(=O)N3CCC(C)CC3)cc21)CC(C)C,-2.94%
11,Cn1c(=O)c2c(nc(CN3CCN(c4ccc(F)cc4)CC3)n2Cc2ccccc2F)n(C)c1=O,-6.93%
12,CN(C)c1c(F)cc(-c2nn[nH]n2)cc1F,12.9%
13,Cc1c(C(=O)NCc2ccc(S(N)(=O)=O)cc2)oc2ccc(Cl)cc12,10%
14,CC(=O)NCCn1c(SCc2ccc(C)cc2)nc2ccccc2c1=O,-31.2%
15,CCc1nnc(NC(=O)CCN2C(=O)CCC2=O)s1,-8.3%
16,CC(C(=O)Nc1cccc([N+](=O)[O-])c1)n1nnc2ccccc21 (stereo not drawn),-33.5%
17,CS(=O)(=O)Nc1cccc(C2=NN(C(=O)c3cccc(F)c3)C(c3cccs3)C2)c1 (stereo not drawn),3.75%
18,COc1ccc(CN2CCC(Cc3ccccc3)CC2)cc1OC.O=C(O)C(=O)O,-70.3%
19,COc1ccc(CN2CCN(C(=O)c3cccs3)CC2)c(OC)c1OC,-6.53%
20,COc1ccc(-c2n[nH]c(=S)n2-c2ccc(C)cc2)cc1,8.3%
21,Cc1cc(=S)c2cccc(C)c2[nH]1,9.4%

row,SMILES,"hERG current change (%, negative = inhibition) at 10uM"
1,CN(C(=O)c1ccc(NC(=O)Cc2ccc(NC(=O)C3CCCN(C(=O)C4CC4)C3)cc2)cc1)C1CC1 (stereo not drawn),-4.41%
2,CCOc1ccc(N(CC(=O)Nc2ccccc2C(=O)N2CCCC2)S(C)(=O)=O)cc1,2.43%
3,CN(C)C(C)(C)C#CCCCCC#CC(C)(C)N(C)C,16.5%
4,CCC1Oc2ccc(C)cc2N(CC(=O)N2CCOCC2)C1=O (stereo not drawn),4.58%
5,Cc1ccc2c(c1)NC(=O)C(CC(=O)NCCCN1CCCC1=O)O2 (stereo not drawn),16.5%
6,CCN(CC)CCOC(=O)c1ccc([N+](=O)[O-])cc1.Cl,-23.1%
7,Cc1cc2c(c(=O)n1Cc1ccccn1)C(c1ccc3c(c1)OCO3)C(C#N)=C(N)O2 (stereo not drawn),-0.622%
8,CSc1cccc(CN2CCC(CCC(=O)NC3CC3)CC2)c1,-62.6%
9,COc1ccc(CN2CCc3c([nH]c4ccccc34)C2)cc1Br,-45.9%
10,N#C/C(=C/c1ccc(Sc2nc3ccccc3[nH]2)o1)c1ccccc1F,-7.86%
11,COc1ccc(N2CCN(C(C)C(=O)N(C)Cc3ccccc3)CC2)cc1 (stereo not drawn),-17.3%
12,CC(=O)Nc1ccc(C2CN(C)CC2C(=O)c2ccc(Cl)cc2)cc1 (stereo not drawn),-31.8%
13,C[C@H]1CCC(=O)N([C@H](COc2ccccc2)Cc2ccccc2)CC1,-42.7%
14,CC(C)c1ccc2c(c1)C(N1CCN(C)CC1)Cc1cccnc1S2.O=C(O)/C=C\C(=O)O (stereo not drawn),-50.6%
15,CC1CCN(CCCCOc2ccccc2-c2ccccc2)CC1.O=C(O)C(=O)O,-72.6%
16,CCCCn1c(CCNC(=O)c2cccs2)nc2ccccc21,-33.2%
17,O=C(COc1ccccc1Cl)Nc1cccc(S(=O)(=O)NC2=NCCCCC2)c1,-5.14%
18,O=C(Oc1c(Cl)cc(Cl)c2cccnc12)c1cccs1,1.95%
19,CCN1C(=NCCOC)N[C@@H](c2cccs2)C(C(=O)OC)=C1C,-5.96%
20,Cc1ccc(Nc2nc(N)nc(CSc3nnnn3-c3ccccc3)n2)cc1,4.49%
21,COC(=O)CSC1=C(C#N)C(c2ccccc2OC)C(C(=O)OC)C(=O)N1 (stereo not drawn),15.6%
